The values below come from ChEMBL document CHEMBL1961873, “Compounds: GSK PKIS; Assays: Nanosyn kinase panel” (2012).

As a reminder, the inhibition is the change of the read-out against control, counted positive when it falls.

Assay [1] addresses 5'-AMP-activated protein kinase catalytic subunit alpha-2 (Homo sapiens) (UniProt P54646). The settings on record: at 1 µM.
Assay [2] deals with T1, NUAK family SNF1-like kinase 1 (Homo sapiens) (UniProt O60285).
T1 sequence (whole entry): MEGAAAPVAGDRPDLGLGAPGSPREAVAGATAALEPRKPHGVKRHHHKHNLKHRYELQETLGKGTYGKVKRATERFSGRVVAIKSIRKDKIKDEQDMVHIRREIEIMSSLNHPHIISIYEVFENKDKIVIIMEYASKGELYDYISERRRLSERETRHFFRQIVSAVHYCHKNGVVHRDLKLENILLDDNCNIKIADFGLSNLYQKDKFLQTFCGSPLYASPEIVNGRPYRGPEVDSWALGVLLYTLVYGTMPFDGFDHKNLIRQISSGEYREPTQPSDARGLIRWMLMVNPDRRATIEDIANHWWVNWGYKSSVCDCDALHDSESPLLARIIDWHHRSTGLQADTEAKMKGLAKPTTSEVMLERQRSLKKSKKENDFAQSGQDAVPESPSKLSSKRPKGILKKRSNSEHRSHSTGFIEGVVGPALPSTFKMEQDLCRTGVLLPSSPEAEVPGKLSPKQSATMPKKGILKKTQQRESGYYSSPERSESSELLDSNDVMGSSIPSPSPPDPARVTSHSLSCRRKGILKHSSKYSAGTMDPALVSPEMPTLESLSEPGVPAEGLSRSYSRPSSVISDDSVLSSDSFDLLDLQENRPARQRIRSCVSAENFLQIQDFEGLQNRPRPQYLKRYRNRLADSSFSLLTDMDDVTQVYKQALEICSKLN
The note with it: at 0.1 µM.

Assay [3] concerns the target T1, NUAK family SNF1-like kinase 1 (Homo sapiens). The note with it: at 1 µM.
Assay [4] deals with T2, Serine/threonine-protein kinase BRSK1 (Homo sapiens) (UniProt Q8TDC3).
T2 sequence (whole entry): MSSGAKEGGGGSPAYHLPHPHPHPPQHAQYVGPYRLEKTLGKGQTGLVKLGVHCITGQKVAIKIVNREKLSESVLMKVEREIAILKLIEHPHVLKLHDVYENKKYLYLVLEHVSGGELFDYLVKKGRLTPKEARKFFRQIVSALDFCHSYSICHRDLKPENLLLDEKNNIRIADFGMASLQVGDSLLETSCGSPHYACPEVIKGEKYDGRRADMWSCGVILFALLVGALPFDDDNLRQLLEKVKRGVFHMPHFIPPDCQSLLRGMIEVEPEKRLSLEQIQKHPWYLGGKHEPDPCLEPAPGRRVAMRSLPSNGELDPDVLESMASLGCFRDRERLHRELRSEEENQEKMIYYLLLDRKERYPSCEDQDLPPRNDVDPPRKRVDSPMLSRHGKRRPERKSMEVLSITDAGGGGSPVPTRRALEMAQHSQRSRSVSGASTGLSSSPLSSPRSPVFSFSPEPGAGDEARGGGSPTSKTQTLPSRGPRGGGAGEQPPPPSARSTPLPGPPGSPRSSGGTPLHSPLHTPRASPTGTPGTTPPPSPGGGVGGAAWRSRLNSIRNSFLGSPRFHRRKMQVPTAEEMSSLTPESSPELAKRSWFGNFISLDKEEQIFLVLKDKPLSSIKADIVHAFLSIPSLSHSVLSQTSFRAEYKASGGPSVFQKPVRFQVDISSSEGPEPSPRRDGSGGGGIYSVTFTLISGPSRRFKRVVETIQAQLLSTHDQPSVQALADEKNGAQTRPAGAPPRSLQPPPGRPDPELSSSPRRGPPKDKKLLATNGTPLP
The settings on record: at 0.1 µM.

The target in assay [5] is T2, Serine/threonine-protein kinase BRSK1 (Homo sapiens). The settings on record: at 1 µM.
Assay [6] concerns the target T3, Serine/threonine-protein kinase BRSK2 (Homo sapiens) (UniProt Q8IWQ3).
T3 sequence (whole entry): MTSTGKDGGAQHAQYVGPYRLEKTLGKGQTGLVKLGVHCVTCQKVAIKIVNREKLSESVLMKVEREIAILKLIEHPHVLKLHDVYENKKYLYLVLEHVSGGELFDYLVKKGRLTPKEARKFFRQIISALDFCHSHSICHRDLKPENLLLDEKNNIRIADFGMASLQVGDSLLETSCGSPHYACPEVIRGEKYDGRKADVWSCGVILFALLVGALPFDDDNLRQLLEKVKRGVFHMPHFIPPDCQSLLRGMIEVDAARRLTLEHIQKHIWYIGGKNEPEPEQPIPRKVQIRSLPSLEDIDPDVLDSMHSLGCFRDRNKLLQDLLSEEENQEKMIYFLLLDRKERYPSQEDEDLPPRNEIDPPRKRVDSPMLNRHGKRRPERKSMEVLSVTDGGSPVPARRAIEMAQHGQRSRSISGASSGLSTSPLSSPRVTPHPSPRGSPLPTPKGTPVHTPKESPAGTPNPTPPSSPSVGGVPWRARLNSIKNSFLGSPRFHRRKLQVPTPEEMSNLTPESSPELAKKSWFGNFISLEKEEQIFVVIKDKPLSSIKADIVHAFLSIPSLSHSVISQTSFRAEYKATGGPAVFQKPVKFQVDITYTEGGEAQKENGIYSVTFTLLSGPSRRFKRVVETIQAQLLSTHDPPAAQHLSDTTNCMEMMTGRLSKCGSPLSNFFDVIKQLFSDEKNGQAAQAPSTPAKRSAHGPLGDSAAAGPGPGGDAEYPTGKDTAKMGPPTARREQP
The settings on record: at 0.1 µM.

In assay [7] the target is T3, Serine/threonine-protein kinase BRSK2 (Homo sapiens). The note with it: at 1 µM.
Assay [8] has as its target Calcium/calmodulin-dependent protein kinase type 1D (Homo sapiens) (UniProt Q8IU85). The settings on record: at 0.1 µM.
Assay [9] has the same target. The settings on record: at 1 µM.
Assay [10] has as its target Calcium/calmodulin-dependent protein kinase type II subunit alpha (Homo sapiens) (UniProt Q9UQM7). The note with it: at 0.1 µM.
Assay [11] has the same target. The note with it: at 1 µM.
Assay [12] concerns the target Calcium/calmodulin-dependent protein kinase type II subunit delta (Homo sapiens) (UniProt Q13557). The note with it: at 0.1 µM.
Assay [13] has the same target. The settings on record: at 1 µM.
Assay [14] concerns the target T4, Calcium/calmodulin-dependent protein kinase type IV (Homo sapiens) (UniProt Q16566).
T4 sequence (whole entry): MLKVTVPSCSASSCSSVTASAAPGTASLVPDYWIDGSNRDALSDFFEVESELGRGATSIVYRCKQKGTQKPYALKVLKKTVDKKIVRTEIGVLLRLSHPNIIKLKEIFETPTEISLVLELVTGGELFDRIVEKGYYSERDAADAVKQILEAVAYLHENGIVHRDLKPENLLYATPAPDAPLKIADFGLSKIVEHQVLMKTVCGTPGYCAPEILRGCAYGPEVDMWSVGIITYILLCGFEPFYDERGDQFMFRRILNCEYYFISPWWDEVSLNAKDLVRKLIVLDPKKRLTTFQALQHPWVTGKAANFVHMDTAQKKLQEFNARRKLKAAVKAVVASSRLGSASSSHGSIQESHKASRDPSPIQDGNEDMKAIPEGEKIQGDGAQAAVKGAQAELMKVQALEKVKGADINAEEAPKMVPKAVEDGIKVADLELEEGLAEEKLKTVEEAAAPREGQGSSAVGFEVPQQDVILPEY
The note with it: at 0.1 µM.

Assay [15] addresses T4, Calcium/calmodulin-dependent protein kinase type IV (Homo sapiens). The note with it: at 1 µM.
In assay [16] the target is T5, Serine/threonine-protein kinase Chk1 (Homo sapiens) (UniProt O14757).
T5 sequence (whole entry): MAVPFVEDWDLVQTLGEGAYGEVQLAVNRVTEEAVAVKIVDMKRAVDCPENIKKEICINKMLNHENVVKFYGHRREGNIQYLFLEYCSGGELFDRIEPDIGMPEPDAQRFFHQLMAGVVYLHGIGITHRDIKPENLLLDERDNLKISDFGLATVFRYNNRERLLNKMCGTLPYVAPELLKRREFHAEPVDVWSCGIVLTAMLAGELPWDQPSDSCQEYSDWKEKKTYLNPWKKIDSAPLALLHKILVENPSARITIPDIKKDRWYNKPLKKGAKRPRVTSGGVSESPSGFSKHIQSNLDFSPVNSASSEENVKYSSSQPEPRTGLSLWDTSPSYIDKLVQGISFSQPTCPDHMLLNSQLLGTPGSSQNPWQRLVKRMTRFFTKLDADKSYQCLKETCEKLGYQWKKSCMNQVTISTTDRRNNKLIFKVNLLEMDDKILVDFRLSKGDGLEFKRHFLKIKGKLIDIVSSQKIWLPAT
The note with it: at 0.1 µM.

Assay [17] has as its target T5, Serine/threonine-protein kinase Chk1 (Homo sapiens). The settings on record: at 1 µM.
Assay [18] deals with Serine/threonine-protein kinase Chk2 (Homo sapiens) (UniProt O96017). The settings on record: at 0.1 µM.
Chain of Serine/threonine-protein kinase Chk2 (Homo sapiens) (O96017 whole entry): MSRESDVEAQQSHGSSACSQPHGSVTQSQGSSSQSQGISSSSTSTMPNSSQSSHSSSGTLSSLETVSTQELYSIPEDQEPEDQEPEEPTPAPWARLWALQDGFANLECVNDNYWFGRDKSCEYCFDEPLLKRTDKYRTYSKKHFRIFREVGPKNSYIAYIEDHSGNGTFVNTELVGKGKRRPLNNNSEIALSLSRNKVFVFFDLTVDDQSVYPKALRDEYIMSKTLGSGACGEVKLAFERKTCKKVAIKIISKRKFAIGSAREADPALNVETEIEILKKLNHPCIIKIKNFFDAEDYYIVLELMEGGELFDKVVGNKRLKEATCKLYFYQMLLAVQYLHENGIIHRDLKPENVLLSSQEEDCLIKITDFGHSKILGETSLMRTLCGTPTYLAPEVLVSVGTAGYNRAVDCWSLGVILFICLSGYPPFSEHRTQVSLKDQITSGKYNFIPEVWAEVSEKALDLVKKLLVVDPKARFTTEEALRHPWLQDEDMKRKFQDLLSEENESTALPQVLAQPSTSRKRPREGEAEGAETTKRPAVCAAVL
Assay [19] has the same target. The note with it: at 1 µM.
For assay [20], the target named is Death-associated protein kinase 1 (Homo sapiens) (UniProt P53355). The note with it: at 0.1 µM.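 Further: reported figure is the mean inhibition of DAPK1.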
Chain of Death-associated protein kinase 1 (Homo sapiens) (P53355 whole entry, looked up): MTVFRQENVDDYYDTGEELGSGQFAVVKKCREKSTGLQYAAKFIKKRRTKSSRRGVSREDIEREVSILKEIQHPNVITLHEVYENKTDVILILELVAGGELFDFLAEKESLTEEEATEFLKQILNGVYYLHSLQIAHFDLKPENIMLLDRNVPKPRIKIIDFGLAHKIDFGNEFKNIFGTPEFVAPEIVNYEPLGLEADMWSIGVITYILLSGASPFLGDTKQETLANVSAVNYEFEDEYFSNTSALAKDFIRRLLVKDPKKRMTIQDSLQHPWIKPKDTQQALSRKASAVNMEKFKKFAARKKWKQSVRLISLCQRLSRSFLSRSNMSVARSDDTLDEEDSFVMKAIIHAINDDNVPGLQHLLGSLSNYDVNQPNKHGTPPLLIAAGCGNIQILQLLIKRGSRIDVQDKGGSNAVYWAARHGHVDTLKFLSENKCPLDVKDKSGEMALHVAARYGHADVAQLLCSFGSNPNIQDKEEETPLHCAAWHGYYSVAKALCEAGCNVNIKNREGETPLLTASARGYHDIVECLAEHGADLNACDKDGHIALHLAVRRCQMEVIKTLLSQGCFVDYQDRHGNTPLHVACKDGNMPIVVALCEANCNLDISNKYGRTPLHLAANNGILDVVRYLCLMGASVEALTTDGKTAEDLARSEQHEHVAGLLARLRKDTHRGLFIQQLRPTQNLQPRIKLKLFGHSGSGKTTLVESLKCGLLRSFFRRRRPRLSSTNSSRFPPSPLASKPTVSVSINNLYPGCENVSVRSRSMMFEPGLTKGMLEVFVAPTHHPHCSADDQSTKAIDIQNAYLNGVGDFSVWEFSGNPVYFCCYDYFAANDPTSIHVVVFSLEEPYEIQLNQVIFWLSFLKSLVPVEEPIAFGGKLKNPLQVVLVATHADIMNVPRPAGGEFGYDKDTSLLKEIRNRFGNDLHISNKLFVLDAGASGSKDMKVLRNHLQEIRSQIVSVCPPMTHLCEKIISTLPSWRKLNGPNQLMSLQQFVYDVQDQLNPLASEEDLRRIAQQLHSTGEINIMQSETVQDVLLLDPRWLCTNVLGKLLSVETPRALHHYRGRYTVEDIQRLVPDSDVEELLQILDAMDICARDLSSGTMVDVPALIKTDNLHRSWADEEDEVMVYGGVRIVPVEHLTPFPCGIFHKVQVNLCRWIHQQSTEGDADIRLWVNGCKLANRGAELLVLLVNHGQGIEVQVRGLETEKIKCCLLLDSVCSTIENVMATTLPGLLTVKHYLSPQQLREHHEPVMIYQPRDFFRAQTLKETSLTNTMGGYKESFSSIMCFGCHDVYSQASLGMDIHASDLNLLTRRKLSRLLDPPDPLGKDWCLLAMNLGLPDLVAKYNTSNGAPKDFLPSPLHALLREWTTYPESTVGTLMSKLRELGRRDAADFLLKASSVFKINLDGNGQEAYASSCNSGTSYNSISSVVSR

Chain of Calcium/calmodulin-dependent protein kinase type II subunit alpha (Homo sapiens) (Q9UQM7 whole entry): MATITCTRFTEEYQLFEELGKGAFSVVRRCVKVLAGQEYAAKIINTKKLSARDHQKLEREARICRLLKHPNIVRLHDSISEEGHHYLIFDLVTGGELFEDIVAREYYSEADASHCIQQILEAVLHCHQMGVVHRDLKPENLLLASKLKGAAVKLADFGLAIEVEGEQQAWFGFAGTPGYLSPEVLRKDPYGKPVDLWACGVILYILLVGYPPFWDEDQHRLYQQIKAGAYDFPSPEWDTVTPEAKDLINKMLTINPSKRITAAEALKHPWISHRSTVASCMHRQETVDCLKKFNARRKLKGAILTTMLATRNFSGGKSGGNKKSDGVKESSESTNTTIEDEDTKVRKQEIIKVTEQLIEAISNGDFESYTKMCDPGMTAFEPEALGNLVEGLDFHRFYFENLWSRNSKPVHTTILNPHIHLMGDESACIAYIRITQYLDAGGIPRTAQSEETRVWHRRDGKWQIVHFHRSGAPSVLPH
Chain of 5'-AMP-activated protein kinase catalytic subunit alpha-2 (Homo sapiens) (P54646 whole entry, looked up): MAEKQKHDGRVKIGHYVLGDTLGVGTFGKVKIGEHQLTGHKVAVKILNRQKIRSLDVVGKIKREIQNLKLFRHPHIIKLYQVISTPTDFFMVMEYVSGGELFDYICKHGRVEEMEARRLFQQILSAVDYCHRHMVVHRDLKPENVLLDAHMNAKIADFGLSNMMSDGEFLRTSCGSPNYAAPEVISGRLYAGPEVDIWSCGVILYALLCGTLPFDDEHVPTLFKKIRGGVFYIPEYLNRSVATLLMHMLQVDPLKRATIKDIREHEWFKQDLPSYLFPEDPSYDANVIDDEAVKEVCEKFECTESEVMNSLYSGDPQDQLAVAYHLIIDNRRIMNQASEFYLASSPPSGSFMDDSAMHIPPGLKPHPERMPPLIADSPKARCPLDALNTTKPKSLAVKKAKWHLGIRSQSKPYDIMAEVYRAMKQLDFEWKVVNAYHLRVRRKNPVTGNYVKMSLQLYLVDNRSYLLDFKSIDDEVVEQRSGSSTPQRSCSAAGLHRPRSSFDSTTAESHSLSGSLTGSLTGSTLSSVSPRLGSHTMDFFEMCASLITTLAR
Chain of Calcium/calmodulin-dependent protein kinase type II subunit delta (Homo sapiens) (Q13557 whole entry): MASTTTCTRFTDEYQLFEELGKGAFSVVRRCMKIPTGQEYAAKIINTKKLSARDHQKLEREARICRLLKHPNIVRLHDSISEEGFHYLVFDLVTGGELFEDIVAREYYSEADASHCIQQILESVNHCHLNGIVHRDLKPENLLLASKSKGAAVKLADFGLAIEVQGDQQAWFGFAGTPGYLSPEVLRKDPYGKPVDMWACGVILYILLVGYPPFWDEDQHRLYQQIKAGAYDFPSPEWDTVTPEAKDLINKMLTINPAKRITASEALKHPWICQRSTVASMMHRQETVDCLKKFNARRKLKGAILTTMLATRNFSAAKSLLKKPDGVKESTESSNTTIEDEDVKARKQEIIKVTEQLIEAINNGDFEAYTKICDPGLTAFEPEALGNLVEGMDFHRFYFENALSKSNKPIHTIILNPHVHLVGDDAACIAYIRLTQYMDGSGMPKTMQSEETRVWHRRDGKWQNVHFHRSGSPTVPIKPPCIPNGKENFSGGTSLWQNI
Chain of Calcium/calmodulin-dependent protein kinase type 1D (Homo sapiens) (Q8IU85 whole entry, looked up): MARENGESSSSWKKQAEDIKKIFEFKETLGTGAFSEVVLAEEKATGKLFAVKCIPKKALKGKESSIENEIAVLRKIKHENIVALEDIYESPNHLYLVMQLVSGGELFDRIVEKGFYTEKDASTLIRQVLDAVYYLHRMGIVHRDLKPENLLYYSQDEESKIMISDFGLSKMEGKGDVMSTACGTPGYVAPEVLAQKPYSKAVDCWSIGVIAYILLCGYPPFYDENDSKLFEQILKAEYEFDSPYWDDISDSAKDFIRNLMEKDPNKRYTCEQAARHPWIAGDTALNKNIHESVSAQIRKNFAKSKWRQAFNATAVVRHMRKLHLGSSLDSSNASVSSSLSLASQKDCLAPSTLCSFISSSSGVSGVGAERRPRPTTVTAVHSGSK

As to `CCn1c(-c2nonc2N)nc2c(C#CC(C)(C)O)ncc(OC[C@@H]3CCCN3)c21`, the inhibition was 4.25% in assay [1]; 6.58% in assay [2]; 34.4% in assay [3]; -0.75% in assay [4]; 1.83% in [5]; 0.98% in assay [6]. The inhibition in assay [7] is 1.11%; in assay [8] it was 0.27%; in assay [9] it was 0.84%; in [10], 1.28%; in assay [11], -2.05%; in [12], 0.64%. For the same compound, the inhibition is 0.35% in [13]; 0.16% in [14]; -0.65% in assay [15]; -1.63% in assay [16]; 2.95% in assay [17]; 0.37% in [18]. Further, the inhibition in [19] is 1.08%; in assay [20] it was 1.35%.
On to `Cc1cc(-c2ccco2)cc(C)c1/C=C/c1cncc(-c2nn[nH]n2)c1`, for which the inhibition is 2.58% in assay [1]; -1.33% in assay [2]; -1.37% in assay [3]; -0.09% in assay [4]; 1.13% in assay [5]; 0.76% in [6]. For the same compound, the inhibition in [7] was 0.62%; in assay [8], 0.45%; in [9] it was -0.49%; in assay [10], 1.37%; in assay [11], -0.97%; in assay [12], -0.09%. In addition, the inhibition is 0.35% in assay [13]; 1.45% in [14]; 1.06% in [15]; -8.36% in assay [16]; -1.92% in assay [17]; -0.74% in [18]. Moreover, the inhibition in assay [19] is -0.4%; in assay [20], 1.92%.
In the case of `CCn1c(-c2nonc2N)nc2c(C#CCN)ncc(OCCCN)c21`, the inhibition in [1] amounted to 2.16%; in assay [2], 6.71%; in [3] it was 10.4%; in assay [4], 4.54%; in [5] it was 10.3%; in assay [6], 7.19%. Moreover, the inhibition was 12.2% in [7]; -0.21% in [8]; -0.05% in assay [9]; -2.48% in assay [10]; -1.33% in assay [11]; -4.81% in [12]. In addition, the inhibition is -4.58% in [13]; -6% in assay [14]; -5.56% in assay [15]; -3.81% in [16]; 0.26% in [17]; -1.17% in assay [18]. Also, the values for the inhibition in assay [19] and in assay [20] were 0.23% and -2.99%, respectively.
